# Test results taken from PubChem BioAssay AID1460 (National Center for Advancing Translational Sciences (NCATS), 2008).
# Hit rate of the full screen: of about 270,000 compounds, about 5,800 (2.1%) were called active. Inconclusive results (about 16%) are left out. The full list was thinned out, with actives kept by preference. Values without a mark were called inactive. The call rests on the fitted dose curve; in most records, active means well fitted inhibition curve with a large enough effect; inconclusive means small, poorly fitted or top-dose-only effect; inactive means flat fitted curve, though single readings scatter.
# Target: Microtubule-associated protein tau (Homo sapiens) (UniProt P10636)
# Test: qHTS for Inhibitors of Tau Fibril Formation, Thioflavin T Binding; further: nearly all actives have a fitted effect of over 55% in size
# Details: recombinant tau K18 P301L (four-repeat tau fragment), heparin-induced fibrillization, ThT fluorescence; series mostly up to 57.4 µM; activity, negative = inhibition: at the top concentration
# Method in brief: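 Heparin-induced (20 uM) aggregation of recombinant human K18 P301L tau, 15 uM unlabeled with 0.24 uM labeled, pH 7 acetate buffer, 6 hr at 37 C with compound. Fibrils quantified by 30 uM ThT fluorescence after 1 hr ambient incubation.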
# On the % scale 0 is the no-effect control and ±100 the full control effect; potency means the concentration at half of the fitted maximal effect.
# Microtubule-associated protein tau (Homo sapiens), sequence (P10636 561-689 P618L limits assumed): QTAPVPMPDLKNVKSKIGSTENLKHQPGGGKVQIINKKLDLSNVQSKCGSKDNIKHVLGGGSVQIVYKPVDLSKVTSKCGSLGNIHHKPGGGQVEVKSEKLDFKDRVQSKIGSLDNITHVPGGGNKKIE
SMILES,"activity, negative = inhibition [%]",Potency
CCCCNC(=O)Nc1c(C)cc(SC#N)cc1C,–,22.4 µM (active)
COc1ccc(Cn2c(C(=O)O)c(CNCc3cccc(OC)c3)c3ccc(C)cc32)cc1,4.58,–
Cc1nonc1NC(=O)CSc1nc2ccccc2cc1C#N,–,1.78 µM (active)
CCOC(=O)c1cnc2[nH]c3ccccc3n2c1=O,6.45,–
CCOc1cc(C2C(C(=O)Nc3ccc(OC)cc3)=C(C)Nc3nc(SC)nn32)ccc1O (stereo not given),-15.4,–
Cc1ccc(-c2nc(C)sc2CC(=O)O)cc1,4.18,–
O=C(c1ccc(Cl)cc1)c1ccc(OCC(O)CN2CCCCC2)cc1 (stereo not given),-6.29,–
CC(=O)Nc1cccc(/C(C)=N/NC(=O)c2ccccc2Cl)c1,-7.39,–
CC(C)c1ccc(C2C(C#N)=C(N)Oc3c2oc(CO)cc3=O)cc1 (stereo not given),-9.29,–
Cc1ccc(-c2nnc(SCc3ccccc3C)o2)cc1,-7.49,–
Cc1cc(C)c(NC(=O)CSc2nc3nccnc3c(=O)n2CCc2c[nH]c3ccccc23)c(C)c1,-9.71,–
Cc1ccc(NC(=O)C2CCN(S(=O)(=O)c3cc(-c4noc(C)n4)ccc3C)CC2)c(C)c1,12.4,–
Cn1ccc2cc(S(=O)(=O)N3CCCC(C(=O)NCc4ccccc4F)C3)ccc21 (stereo not given),4.83,–
CN1/C(=C\C(=O)c2cccnc2Cl)C(C)(C)c2ccccc21,-12.7,–
O=C(/C=C/Nc1ccccc1OC(F)(F)F)C(F)(F)F,12.2,–
OCCN1CCN(C(=S)c2ccc(-c3ccccc3)cc2)CC1,-13.5,–
CSC1=N/C(=C\C=C\c2cccs2)C(=O)S1,–,14.1 µM (active)
Cc1nn(C(C)C(=O)Nc2ccc(C(C)C)cc2)c(=O)c2c1sc1ccccc12 (stereo not given),4.79,–
CCCCc1nnc(NC(=O)CSc2nc(C)cc(=O)[nH]2)s1,-3.3,–
Oc1ccc2ccccc2c1N=Nc1nccs1,–,7.94 µM (active)
O=C(CSc1nc2c(c(=O)[nH]1)CN(Cc1ccc(F)cc1)CC2)Nc1ccccc1Cl,-3.93,–
Cc1oc2c(c1C(=O)N1CCOCC1)C(=O)c1ccccc1C2=O,-6.24,–

SMILES,"activity, negative = inhibition [%]",Potency
CC(C)(C)OC(=O)NCCCC1=CC2=CC(=O)C(C)(OC(=O)c3ccco3)C(=O)C2=CO1 (stereo not given),-0.483,–
COc1ccc(C/C(C)=N/NC(=O)c2cc(C)oc2C)cc1,-14.5,–
CC(=O)Oc1c2c(c3c(c1CC=C(C)C)O[C@@]14C(=CC5CC1C(C)(C)OC4(C/C=C(\C)C(=O)O)C5=O)C3=O)OC(C)(CCC=C(C)C)C=C2 (stereo not given in full),–,31.6 µM (active)
CCN(CC)c1ccc(NC(=O)CN2CCN(CC(=O)Nc3ccc(Cl)cc3)CC2)cc1,-12.7,–
COc1ccc(NC(=O)CCCN2C(=O)CCn3nc(-c4cn(C)c5ccccc45)cc32)cc1OC,-16.8,–
CCC(=O)Nc1ccc(C(=O)Nc2cccc(OC)c2)cc1,-2.56,–
CCc1ccc(Sc2cc(C(=O)NCCCOC(C)C)c3ccccc3n2)cc1,-15.9,–
O=C(CSc1nnc(Nc2ccccc2)s1)Nc1cccnc1Cl,-18.4,–
Cc1ccc(-c2nc3cccc(C)n3c2Nc2ccc3c(c2)OCCO3)cc1,-16.2,–
COc1ccccc1CNS(=O)(=O)c1cc(Br)cc2c1N(C(C)=O)C(C)C2 (stereo not given),-3.82,–
CCOc1ccccc1C(=O)Nc1ccc(S(=O)(=O)N2CCCCC2c2cccnc2)cc1 (stereo not given),8.63,–
Oc1c(Cl)cc(Cl)c(Cl)c1Cc1c(O)c(Cl)cc(Cl)c1Cl,–,20 µM (active)
O=C(CSC1=NCCS1)Nc1nc(-c2ccccc2)cs1,-21.2,–
O=[N+]([O-])c1cc(Br)c(O)c(/C=N/Nc2nc3ccccc3s2)c1,–,4.47 µM (active)
CCOc1ccccc1NC(=O)Cn1c(=O)n(Cc2ccccc2)c(=O)c2c(C)c(C(=O)N(C)C)sc21,-3.85,–
Cc1nc2ccccc2nc1N/N=C/c1ccc(O)cc1O,–,14.1 µM (active)
COC(=O)CSc1nc(C)c2ccc(OC)cc2n1,-5.41,–
COc1cccc(CC(=O)Nc2ccc(-c3csc(C)n3)cc2)c1,-4.12,–
CCc1ccc(S(=O)(=O)c2nnn3c2nc(N2CCN(CC)CC2)c2sccc23)cc1,-2.76,–
Cc1ccc(Cl)cc1N1CCN(C(=O)c2cn(C)c3ccc(S(=O)(=O)N(C)C4CCCCC4)cc3c2=O)CC1,-2.4,–
CCc1nnc(NC(=O)/C=C/c2ccc(C)o2)s1,-4.8,–
Cc1ccc(C)c(S(=O)(=O)n2nc(C)c(S(=O)(=O)N3CCC(C)CC3)c2C)c1,1.74,–

SMILES,"activity, negative = inhibition [%]",Potency
Cc1ccc(-c2csc(NC(=O)c3cnccn3)n2)cc1C,-7.61,–
O=C(NNc1ccccn1)c1ccc(Cl)nc1,-1.76,–
CN(C)c1ccc(/C=N/Nc2cc(N3CCOCC3)nc(N3CCOCC3)n2)cc1,–,7.94 µM (active)
O=[N+]([O-])c1ccccc1Nc1ccc(O)cc1,–,22.4 µM (active)
Cc1ccc(NC(=O)Cc2ccc(NC(=O)N3CCCCc4ccccc43)cc2)cc1,0.89,–
COc1cccc(CNC(=O)C2CCN(S(=O)(=O)c3ccc4c(ccn4C)c3)CC2)c1,3.32,–
C=CCOc1ccc(/C=N/NC(=O)C(C)Sc2ccccn2)cc1OCC (stereo not given),-0.608,–
CCOC(=O)c1ccc(-c2ccc(/C=C(\C#N)C(=O)Nc3ccc(OCC)cc3)o2)cc1,–,1.41 µM (active)
O=C1CC(c2ccccc2)=NN1c1ccc([N+](=O)[O-])cc1,–,11.2 µM (active)
O=C(Nn1c(-c2ccccc2)nc2ccccc2c1=O)c1ccc([N+](=O)[O-])cc1,-9.95,–
COc1ccc(C=Nc2cccc3ncccc23)cc1,-11.3,–
c1ccc(Nc2n[nH]nc2-c2ccccc2)cc1,-6.37,–
CC1=Nc2cc(C(=O)NCc3ccc(C)cc3)ccc2Sc2ccc(Cl)cc21,-7.16,–
O=C(O)c1ccccc1C(=O)Nc1ccccc1[N+](=O)[O-],-2.3,–
Cc1ccc(Cl)cc1N1CCN(S(=O)(=O)c2cc3[nH]c(=O)c(=O)[nH]c3cc2C)CC1,2.21,–
CCCN(C(=O)Cn1ncc2c([nH]c3ccc(C)cc32)c1=O)c1ccccc1C,-8.01,–
COc1ccc(N2C(=O)CC(Nc3ccc(F)cc3)C2=O)c([N+](=O)[O-])c1 (stereo not given),4.24,–
COc1ccc(N2CCN(C3CC(=O)N(c4ccc5c(c4)OCCO5)C3=O)CC2)cc1 (stereo not given),-18.6,–
COc1ccc2c(c1)C(C)=CC(C)(C)N2C(=O)CNCc1ccc2c(c1)OCO2,-5.39,–
O=[N+]([O-])c1cc([N+](=O)[O-])c2cccnc2c1O,–,12.6 µM (active)
Cc1ccc(-c2csc(SCC(=O)Nc3cc(C)on3)n2)cc1,-1.99,–
